# Bioassay records deposited in PubChem BioAssay by several laboratories.
# NALP3 yeast inh = NALP3 inflammasome inhibitors in reconstituted yeast, primary screen, luminescence, uHTS; Yeast reconstituted NLRP3/ASC/caspase-1, beta-gal luminescence, 24 h; inhibition, % at 10 µM; 330,000 tested, 0.39% active; AID 2825, 2010;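 active = inhibition of 50% or more; inactive = inhibition below 50%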;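 also: plate controls were induced DMSO wells for no effect and uninduced yeast grown without galactose for full effect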
# TIM10 inh = growth inhibitors of isogenic TIM10 control yeast, primary screen, counter-screen for tim10-1 yeast inhibitor project, luminescence, uHTS; S. cerevisiae TIM10 strain growth, BacTiter-Glo luminescence, 24 h; AID 463195, 2010; inhibition, % at 10 µM; 330,000 tested, 1.4% active;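 active = inhibition of 40% or more at the single tested concentration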;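 also: wild-type TIM10 isogenic control strain grown at permissive 25 °C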
# tim10-1 inh = growth inhibitors of tim10-1 mutant yeast, primary screen, luminescence, uHTS. S. cerevisiae tim10-1 ts strain growth, BacTiter-Glo, 24 h. 330,000 tested, 2.2% active. inhibition, % at 20 µM;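 active = inhibition of at least 40%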;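 also: mutant grown at 25 °C; 0% = DMSO wells with yeast and 100% = wells holding no yeast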
# Yeast superoxide = reduction of superoxide in aged yeast, primary screen, HTS; superoxide response (% of plate mean), % at 10 µM; 330,000 tested, 0.18% active; S. cerevisiae aged cells, superoxide DHE fluorescence; stronger effect = lower value; AID 2690, 2010;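 active = superoxide response under a set limit, about three screen SD below normal, cut at about 65% in these data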;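 also: yeast aged for seven days with compound at 30 °C before DHE staining; 100% = average MFI of all compound-treated wells on the plate with controls excluded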
# tim23-1 inh = growth inhibitors of tim23-1 mutant yeast, primary screen, luminescence, uHTS; S. cerevisiae tim23-1 growth, BacTiter-Glo luminescence, 24 h; AID 463212, 2010; inhibition, % at 20 µM; 330,000 tested, 1.3% active;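 active = growth inhibition of the mutant yeast at or above 50%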;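 also: temperature-sensitive mutant grown at 25 °C; plate controls were DMSO-treated mutant yeast for no effect and medium wells lacking yeast for full effect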
# tim10-1 confirm = growth inhibitors of tim10-1 mutant yeast, confirmation, single concentration, luminescence, S. cerevisiae. shares compounds with tim10-1 inh. S. cerevisiae tim10-1 ts strain growth, BacTiter-Glo, 24 h. inhibition, % at 20 µM. 7,400 tested, 56% active;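 active = inhibition of yeast growth at or above a set limit in either of two repeat tests at 20 µM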;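 also: tim10-1 mutant grown at permissive 25 °C to find synthetic lethal compounds; 0% = DMSO yeast wells and 100% = medium wells without yeast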
# An asterisk follows results filed as active; i = inactive; / = no result shown. In the library only some 3.8% were active in any assay of this set; here they are far more common.
SMILES,NALP3 yeast inh,TIM10 inh,tim10-1 inh,Yeast superoxide,tim23-1 inh,tim10-1 confirm
COc1ccccc1CNC(=S)Nc1ccc(F)cc1,-21,16,48*,92,33,1
CC(C)CNC(=S)Nc1ccc(Oc2ccccc2)cc1,29,36,43*,98,45,24
O=C(CNC(=O)c1ccccc1F)OC(C(=O)Nc1cc(C(F)(F)F)ccc1Cl)c1ccccc1 (stereo unspecified),-17,9,43*,101,13,23
CC1=CC(=O)C=C(C)C1=NOC(=O)/C=C\c1ccccc1,-17,37,46*,76,32,32*
CCOc1ccc(S(=O)(=O)N2CCN(c3ccccc3F)CC2)c2cccnc12,13,22,45*,95,33,25
COc1ccc(C(=O)C2=NN(C(C)=O)CC2c2ccco2)cc1 (stereo unspecified),7,20,23,106,22,/
CN1CCN(CCCNC(=O)c2ccc(/C=C3\Oc4ccccc4N(Cc4ccccc4F)C3=O)cc2)CC1,12,12,42*,110,32,10
CCOC(=O)C(NC(C)=O)(N1CCc2ccccc2C1)C(F)(F)F (stereo unspecified),23,2,3,96,4,/
N/C(=N\OC(=O)C12CC3CC(CC(C3)C1)C2)c1ccncc1,4,28,45*,71,36,30
CN(C1=C(N2CCOCC2)C(=O)c2ccccc2C1=O)c1ccccc1,34,12,45*,91,42,20
O=C(c1sc2ccccc2c1Cl)N1CCN(c2ccccc2F)CC1,8,3,42*,81,30,28
CC1CCc2c(sc3ncnc(NCCCOC(C)C)c23)C1 (stereo unspecified),19,13,40,95,43,10
CN1CCN(c2ccc(NC(=S)NC(=O)c3cccc4c(Br)cccc34)cc2)CC1,42,-1,47*,94,-3,-84
CC(NC(=O)[C@@H](C)NC(=O)[C@@H]1Cc2ccccc2CN1C(=O)OC(C)(C)C)c1ccccc1 (stereo partly specified),13,10,11,83,19,/
O=C(CCN1C(=O)/C(=C/c2cccs2)SC1=S)N1CCCCC1,24,24,42*,102,39,12
CC(C)c1ccc(NC(=S)N2CCN(S(=O)(=O)c3ccccc3)CC2)cc1,20,15,41*,100,28,27
Cc1cc(C)n(-c2nc(NCCCO)c3c4c(sc3n2)CCCC4)n1,23,27,50*,99,39,27
O=C(c1cc(COc2cccc(C(F)(F)F)c2)on1)N1C[C@@H]2CCC[C@H]1C2,11,34,45*,104,37,34*
CCOc1cc(/C=C2/C(=O)ON=C2C)ccc1O,-7,-20,11,100,12,/
c1ccc(C(c2ccccc2)c2ccn[nH]2)cc1,0,2,44*,i,24,13
O=C(Nc1ccc(N2CCN(C(=O)c3ccc(Cl)cc3)CC2)cc1)c1cccnc1,11,13,3,114,6,/
O=C1OCCC1Sc1nc2ccccc2c(=O)n1-c1ccc(F)cc1 (stereo unspecified),-4,3,19,112,7,/
CCCCNC(=O)c1ccccc1NC(=O)CCC,25,8,16,91,29,/
Cn1c(=O)cc(Nc2ccccc2)c2c(=O)n(-c3ccccc3)c(=O)n(-c3ccccc3)c21,3,7,-11,112,10,/
COc1cc(OC)c(C(=O)O/N=C(\N)c2ccc(C)cc2)cc1OC,16,33,46*,122,36,49*
SMILES,NALP3 yeast inh,TIM10 inh,tim10-1 inh,Yeast superoxide,tim23-1 inh,tim10-1 confirm
O=C(COc1ccc(Cl)cc1Cl)NC1CCSC1=O (stereo unspecified),18,-2,27,101,10,/
Cc1nc2c(-c3ccccc3)cnn2c(N)c1-c1ccccc1,10,30,43*,99,39,39*
CC(C)c1ccc(NC(=S)Nc2ccc3cn[nH]c3c2)cc1,9,28,43*,111,27,20
CCCCSCCCNC(=O)Nc1ccc(C)c(C)c1,7,1,47*,100,31,15
O=c1cc(-c2ccccc2)[nH]n1-c1nc2ccccc2s1,31,-20,-2,75,-20,/
Cc1ccc(-c2noc(CN3CCN(C(c4ccccc4)c4ccccc4)CC3)n2)cc1,4,37,41*,114,24,19
NC(=S)Cc1nc(-c2ccccc2)cs1,1,39,51*,94,42,44*
COc1ccc2c(COC(=O)CNC(=O)C34CC5CC(CC(C5)C3)C4)cc(=O)oc2c1,15,19,42*,97,29,27
COc1cccc(C(C(=O)NC2CCCC2)N(CC2CCCO2)C(=O)Cc2cccs2)c1 (stereo unspecified),6,14,45*,90,12,21
O=C(c1ccc2oc(CCCc3ccccc3)nc2c1)N1CCCC1,16,-5,10,110,8,/
Cc1cc(C)c2c(=O)n(CC(=O)NCCCN3CCOCC3)sc2n1,15,1,25,102,1,/
COc1ccc(C2CC(c3cccs3)=NN2C(=O)CSC2=NN3CCCC(=O)N=C3S2)cc1 (stereo unspecified),3,24,41*,88,43,23
Cc1ccc(S(=O)(=O)N2CCN(c3cc4c(cc3[N+](=O)[O-])n(C)c(=O)n4C)CC2)cc1,17,26,43*,109,37,21
O=S(=O)(Nc1ccc2c(c1)oc1ccccc12)N1CCCC1,12,39,48*,109,22,27
CCC(C(=O)N1CCN(c2ccccc2OC)CC1)c1ccccc1 (stereo unspecified),2,2,42*,76,26,13
CCc1nnc(NC(=O)C(CC)CC)s1,-14,-8,-20,96,10,/
COc1ccc(CC(=O)N[C@@H]2c3ccccc3CC[C@H]2OCc2ccccc2)cc1,/,-12,15,91,40,/
Clc1ccccc1-c1nnc2sc(-c3ccc(Br)o3)nn12,8,25,40*,101,37,30*
CCn1c(CNC(=O)c2ccco2)nnc1SCC(=O)c1ccc(OC)cc1,0,-2,14,120,10,/
COc1ccccc1C(CCNCc1ccccc1)c1ccc(OC(C)C)cc1 (stereo unspecified),13,21,41*,114,32,31*
O=C(Cn1nc(Cl)nc1Cl)c1ccc(F)cc1,-3,3,-9,99,4,/
N#Cc1ccc(N2CCOCC2)nc1,-10,0,-12,99,-13,/
Cc1ccc(NC(=O)C(=O)NCc2ccc(/C=N/NC(=O)c3c(C)nc4ccccn34)o2)cc1,8,18,27,110,24,/
